Assay outcomes (PubChem)
Only some compounds are listed: those with a hit (about 5.7% of all), similar ones and a draw of the others.
B2AR arrestin: beta2AR (human) beta-arrestin recruitment activity; Potency, µM (highest dose often 46.1 µM), inactives show at the highest dose activation, hits mostly activators; 0.02% of 330,000 active; P07550; beta-arrestin recruitment to beta2AR, cell-based reporter; AID 492947;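 also: 0% = DMSO controls and full agonism = EC100 isoproterenol or metaproterenol; nearly all actives have a fitted effect of over 65% in size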
Target sequence (P07550 whole entry, looked up): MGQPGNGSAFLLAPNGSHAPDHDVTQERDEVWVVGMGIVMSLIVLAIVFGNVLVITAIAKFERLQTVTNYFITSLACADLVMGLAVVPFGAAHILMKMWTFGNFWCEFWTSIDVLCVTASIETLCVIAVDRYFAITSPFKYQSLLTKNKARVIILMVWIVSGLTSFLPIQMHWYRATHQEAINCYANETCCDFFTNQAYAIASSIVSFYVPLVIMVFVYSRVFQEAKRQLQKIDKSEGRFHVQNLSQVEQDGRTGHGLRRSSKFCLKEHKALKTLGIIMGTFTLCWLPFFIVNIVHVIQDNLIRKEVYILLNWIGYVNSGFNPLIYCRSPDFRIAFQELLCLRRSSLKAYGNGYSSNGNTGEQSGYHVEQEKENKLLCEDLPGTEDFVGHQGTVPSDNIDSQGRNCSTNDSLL
RORgamma inh: blocks mouse ROR gamma transcriptional activity; P51450; Drosophila S2 Gal4-RORgamma UAS-luciferase reporter, 20 h; Potency, µM (top dose mostly 53.6 µM), inactives show at the top dose activity change, negative = inhibition, most hits filed as inhibitors; 5.4% of 310,000 active; AID 2551; also: nearly all actives have a fitted effect of over 60% in size
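Schneider cells (Drosophila), stable Gal4 DBD–ROR gamma + UAS-luc; 1 hr cmpd preincubation; Cu2+ induction 700 uM final; 20 hr ambient; luminescence.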
Gal4-VP16 FLuc: inhibits Gal4-VP16 luciferase reporter, ROR gamma counter-screen | Drosophila S2 Gal4-VP16 UAS-luciferase, luminescence, 20 h | Potency, µM (top dose mostly 53.6 µM), without a hit: at the top dose activity, negative = inhibition, most hits filed as inhibitors | 3.5% of 310,000 active | AID 2546;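 also: Gal4-VP16 expression switched on by copper sulfate through the metallothionein promoter; nearly all actives have a fitted effect of over 50% in size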
NPSR antag: neuropeptide S receptor (human) antagonism, cAMP. CHO-NPSR cells, cAMP TR-FRET, antagonist mode. Potency, µM (top dose mostly 38.3 µM), for inactives: top-dose activity change, negative = inhibition, actives largely listed as inhibitors. 1% of 220,000 active. AID 1461; also: nearly all actives have a fitted effect of over 50% in size
* marks the source's active call; other numbers are inactive results; ? = inconclusive; · = not tested or not shown; ! = a repeat was not active; [ ] = dose if it differs, or a comment. Calls follow the shape of the dose curve; as a rule, active = well fitted curve in the direction sought with a large enough effect; inconclusive = small, poorly fitted or top-dose-only effect, or another doubt; inactive = no such curve, though single readings can be large; an effect the other way counts as inactive or inconclusive. Unless noted, % is scaled to controls: 0 for no effect and ±100 for the full control effect; potency is read from the fitted curve at half-maximal effect.

SMILES	B2AR arrestin	RORgamma inh	Gal4-VP16 FLuc	NPSR antag
CCOc1ccc(C2CC(c3c(O)n(C)c(=O)n(C)c3=O)=NN2)cc1 (centres undefined)	0.0%	?	?	-9.4%[7.67 µM]
Cc1ccccc1CCNCc1cc2cccc(C)c2[nH]c1=O	-0.8%	?	10µM*	·
ClC(Cl)(Cl)C(Cl)(Cl)Cl	·	2.2%	2.3%	·
Clc1ccc(-c2nc3ccc(Cl)cn3c2CN2CCOCC2)cc1	0.2%	?	?	-1.4%[46.1 µM]
O=C(CNC(=O)c1ccc(Cl)cc1)Nc1ccc(Br)cc1C(=O)c1ccccc1	0.1%	?	-2.6%	-23.4%
COC(=O)CCCc1[se]c2ccccc2c1I	·	42.0%	-3.1%	·
Cc1cc(C)cc(C(=O)OC2C[C@H]3CC[C@@H](C2)N3C)c1 (some centres undefined)	·	-8.9%	2.6%	·
C(CCOCC1CO1)COCC1CO1 (centres undefined)	·	2.8%	-4.5%	·
COc1ccc(C=O)cc1OC	·	-0.5%	6.6%	·
CN1C[C@H](CNC(=O)OCc2ccccc2)C[C@@H]2c3cccc4c3c(cn4C)C[C@H]21	0.9%	22.4µM*!	-0.8%	-20.6%
CC(C)c1cccc(C(C)C)c1OCCn1ccnc1	-0.3%	22.4µM*	?	-1.4%[46.1 µM]
C#C[C@@]1(O)CC[C@@H]2[C@@H]3CCC4=CC(=O)CC[C@@]4(C)[C@H]3CC[C@]21C	·	-10.6%[16.9 µM]	-3.9%[17 µM]	·
CC(Cl)(Cl)Cl	·	0.1%	1.2%	·
C=C(C=O)C[C@@H]1C[C@H](O)C2OC3C[C@]4(C)OC5/C=C\CC6OC7C(CC=CCC6OC5CCCC4OC3CC2O1)OC1CC2OC3CC(=O)OC3C[C@@H](C)C[C@@]2(C)OC1C[C@@H]7C (some centres undefined)	-0.3%	?	-5.2%	0.794µM*
NCCNC[C@@H](N)CCCN=C(N)N[N+](=O)[O-]	·	-5.7%	-10.6%	·
COC(=O)[C@]1(C)CC[C@@]2(C)CC[C@@]3(C)C4=CC=C5C(=CC(=O)C(O)=C5C)[C@@]4(C)CC[C@@]3(C)C2C1 (some centres undefined)	·	3.98µM*	3.55µM*	·
CN(C)S(=O)(=O)c1ccc(C(=O)NNc2nc(-c3ccccc3)c3cc(Br)ccc3n2)cc1	-0.7%	7.08µM*	?	-10.8%
ClCCCCl	·	-2.1%	5.1%	·
Cc1cccc(N=Nc2ccc(N(C)C)cc2)c1	0.5%	7.94µM*	12.6µM*	·
CC(=O)OCC1=C[C@H]2[C@@H]3C(C)(C)[C@]3(OC(=O)Cc3ccccc3)C[C@@H](C)[C@]2(O)[C@@H]2C=C(C)C(=O)[C@@]2(O)C1	·	-25.5%	?	·
CCc1n[nH]c(=S)n1/N=C/c1c(C)nn(-c2ccccc2)c1Cl	-0.2%	7.08µM*	?	-24.9%
COC(=O)C(O)(c1ccc(NC(=S)NC(=O)c2ccccc2)cc1)C(F)(F)F (centres undefined)	-1.1%	10µM*	?	-12.4%[46.1 µM]
COc1ccc(NC(=O)c2cn(CCC#N)nc2-c2cccc(Br)c2)cc1	-0.2%	18.9%	-11.8%	·
Cc1nn(Cc2ccccc2)c2c1C(c1ccco1)C(C#N)=C(N)O2 (centres undefined)	0.4%	7.08µM*	-17.3%	-11.6%[46.1 µM]
CCC(=O)N1N=C(c2c(O)n(C)c(=O)n(C)c2=O)CC1c1ccccc1 (centres undefined)	-0.7%	11.2µM*	-9.6%	-9.0%
SMILES	B2AR arrestin	RORgamma inh	Gal4-VP16 FLuc	NPSR antag
COc1cccc(/C=N/NC(=O)c2c(C)nc3ccc(Br)cn23)c1	4.5%	14.1µM*	?	-5.5%
CC1(C)[C@H](C(=O)O[C@H](C#N)c2cccc(Oc3ccccc3)c2)[C@@H]1C=C(Br)Br	·	8.8%	4.7%	·
Clc1ccc(-c2nc3ccc(Cl)cn3c2CN2CCCCC2)cc1	-0.3%	5.01µM*	-23.0%	·
O=C(Cn1cc(C(=O)c2ccccc2)c2ccccc21)NCc1ccco1	-0.4%	12.4%	-0.6%	-15.7%[46.1 µM]
COc1cccc(CNCCc2c[nH]c3ccccc23)c1OC	-0.1%	2.4%	1.6%	1.3%
Cn1c(O)c(C2=NN(C(=O)CCl)C(c3ccccc3)C2)c(=O)n(C)c1=O (centres undefined)	0.0%	?	17.8µM*	-5.1%[7.67 µM]
Cc1cc(S(=O)(=O)NC(C)C)ccc1OCC(=O)N1CCN(Cc2ccc3c(c2)OCO3)CC1	0.0%	-29.0%	7.94µM*	-4.6%[46.1 µM]
COc1ccc(OCCn2cc(/C=C(\C#N)C(=O)NCc3ccco3)c3ccccc32)cc1	-1.1%	-41.3%	3.55µM*	4.1%
CCCCCCCCn1sccc1=O	0.3%	0.447µM*	0.631µM*	·
